# From PubChem BioAssay
# FMDV antiviral – foot and mouth disease virus antiviral activity; FMDV antiviral cell-based qHTS; Potency, µM (highest dose often 57.9 µM), without a hit: at the highest dose activity change, negative = inhibition, most hits filed as inhibitors; 1.2% of 410,000 active; calls by dose curve; tested in HEK293T cells; also: read-out not given here; potency is read from the fitted curve at half-maximal effect; nearly all actives have a fitted effect of over 45% in size
# Giardia FBPA inh-1 – Giardia lamblia aldolase inhibition | A8B2U2 | purified Giardia FBPA | 0.71% of 290,000 active | Potency, µM (titrated, usually from 59.6 µM), without a hit: at the highest dose activity, negative = inhibition, usual class: inhibitors | AID 2451; also: potency is read from the fitted curve at half-maximal effect; nearly all actives have a fitted effect of over 55% in size
# Target sequence (A8B2U2 whole entry, looked up): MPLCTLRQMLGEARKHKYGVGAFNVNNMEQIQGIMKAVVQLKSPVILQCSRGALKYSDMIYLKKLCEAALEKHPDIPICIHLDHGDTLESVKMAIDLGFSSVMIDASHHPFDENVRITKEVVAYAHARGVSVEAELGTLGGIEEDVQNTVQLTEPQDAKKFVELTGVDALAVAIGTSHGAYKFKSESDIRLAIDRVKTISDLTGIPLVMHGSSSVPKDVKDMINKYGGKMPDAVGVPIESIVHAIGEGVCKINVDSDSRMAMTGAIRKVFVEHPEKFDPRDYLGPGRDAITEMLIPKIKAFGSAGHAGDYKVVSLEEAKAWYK
#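 Giardia FBPA (40 nM reagent) was preincubated 10 min at RT with compound (up to 57.5 uM final), then substrate plus GAPDH/TPI/NAD/arsenate coupling system with diaphorase/resazurin was added; resorufin fluorescence (525/598 nm) was read after 20 min.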
# HCV inh – blocks hepatitis C virus; Huh7.5.1 HCVcc-Cre infection, luciferase reporter, 44 h; Potency, µM (series often up to 41.8 µM), inactives show at the top dose activity change, negative = inhibition, hits mostly inhibitors; 3.4% of 340,000 active; AID 651820; also: potency is read from the fitted curve at half-maximal effect
#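 Reporter virus HCVcc-Cre (~0.5 moi) infects cells exposed to compound; seeding density 1,000 cells/well with 4 h settling beforehand. Luminescence, 15 sec read, taken 44 h post-infection following a 15 min RT substrate incubation.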
# HCMV inh – blocks human cytomegalovirus replication; HFF cells, HCMV-luciferase reporter, 72 h; active compounds read low; activity change, negative = inhibition, % at 57.5 µM; 4.5% of 410,000 active; AID 1259415; in the data active = activity change below about -60%; inconclusive = no clear call, values can overlap the other calls; inactive = above about -39%
#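 HFF cells seeded 16 h at 37C, treated with compounds, infected with luciferase-reporter HCMV at MOI 1 PFU/cell; luciferase read at 72 h post infection, normalized to buffer-only and Salinomycin controls.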
# VACV mCherry inh – vaccinia inhibition (mCherry reporter); AID 720579; Vaccinia virus mCherry reporter infection, fluorescence; 0.63% of 310,000 active; Potency, µM (series often up to 36.5 µM), for the others: top-dose activity change, negative = inhibition, usual class: inhibitors; calls by dose curve; tested in A549 cells; also: potency is read from the fitted curve at half-maximal effect; nearly all actives have a fitted effect of over 35% in size
# Vaccinia Venus – vaccinia inhibition (Venus reporter); 0.46% of 330,000 active; AID 720580; Potency, µM (top dose mostly 36.5 µM), for the others: at the top dose activity change, negative = inhibition, hits mostly inhibitors; Vaccinia virus Venus reporter expression, fluorescence; calls by dose curve; tested in A549 cells; also: potency is read from the fitted curve at half-maximal effect; nearly all actives have a fitted effect of over 30% in size
# Giardia growth – blocks growth of Giardia lamblia trophozoites | shares compounds with Giardia FBPA inh-1 | Giardia lamblia trophozoite growth inhibition | Potency, µM (titrated, usually from 57.5 µM), for the others: at the highest dose activity change, negative = inhibition, actives largely listed as inhibitors | 5% of 1,500 active;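 also: potency is read from the fitted curve at half-maximal effect; trophozoites exposed to compound for 48 h at 37 °C; nearly all actives have a fitted effect of over 70% in size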
# Mammal cell tox – toxic to mammalian cells in Giardia aldolase counter-screen; Potency, µM (series often up to 57.5 µM), for the others: at the highest dose viability change, negative = toxicity, most hits filed as inhibitors; mammalian cell viability counter-screen, qHTS; shares compounds with Giardia FBPA inh-1; 4% of 1,500 active;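 also: Chinese hamster ovary cells used as mammalian cytotoxicity surrogate; viability measured as cellular ATP by luminescence; potency is read from the fitted curve at half-maximal effect; compound exposure lasted 48 h before reading; nearly all actives have a fitted effect of over 60% in size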
# Giardia FBPA inh-2 – confirmation of Giardia fructose-bisphosphate aldolase inhibitors; shares compounds with Giardia FBPA inh-1; purified Giardia aldolase enzyme activity, qHTS; 5% of 1,500 active; Potency, µM (titrated, usually from 57.5 µM), inactives show top-dose activity change, negative = inhibition, usual class: inhibitors; also: potency is read from the fitted curve at half-maximal effect; nearly all actives have a fitted effect of over 45% in size
# Rabbit aldolase – rabbit FBP aldolase inhibition by Giardia aldolase hits; 4% of 1,500 active; shares compounds with Giardia FBPA inh-1; Potency, µM (series often up to 57.5 µM), for the others: top-dose activity, negative = inhibition, most hits filed as inhibitors; Rabbit muscle FBPA enzyme inhibition, selectivity counter-screen; also: potency is read from the fitted curve at half-maximal effect; nearly all actives have a fitted effect of over 60% in size
# GAPDH coupling – counter-screen for Giardia aldolase inhibitors: GAPDH coupling enzyme | shares compounds with Giardia FBPA inh-1 | GAPDH coupling enzyme counterscreen, biochemical, qHTS | Potency, µM (titrated, usually from 57.5 µM), for inactives: top-dose activity change, negative = inhibition, usual class: inhibitors | 6% of 1,500 active | AID 2795; also: potency is read from the fitted curve at half-maximal effect; nearly all actives have a fitted effect of over 55% in size
# An asterisk follows results filed as active; i = inactive; ? = inconclusive; · = no result shown; [ ] = dose if it differs, or a comment. Shown are actives, neighbours in structure and some others; about 7.5% of the full set was active somewhere. Unless noted, calls follow the shape of the dose curve; as a rule, active = well fitted curve in the direction sought with a large enough effect; inconclusive = small, poorly fitted or top-dose-only effect, or another doubt; inactive = no such curve, though single readings can be large; an effect the other way counts as inactive or inconclusive. % is scaled to controls: 0 for no effect and ±100 for the full control effect.
SMILES,FMDV antiviral,Giardia FBPA inh-1,HCV inh,HCMV inh,VACV mCherry inh,Vaccinia Venus,Giardia growth,Mammal cell tox,Giardia FBPA inh-2,Rabbit aldolase,GAPDH coupling
Cc1ccc(C2=NC(=O)/C(=C/c3cc(O)c(O)c(Br)c3)S2)cc1,?,16µM*,-12%,0,?,-7%,7%[10.4 µM],-18%,-15%,-9%,10%
CCOC(=O)C(Nc1ccccc1NC(=O)OC(C)(C)C)C(=O)Nc1c(C)cccc1C (centres undefined),·,·,·,-8,·,·,·,·,·,·,·
O=C(CSc1nc2ncccc2[nH]1)Nc1c(F)cc(F)cc1Br,-5%,25µM*,9%,?,·,·,-18%,7%,4%,5%,22%
O=C(O)c1cc(Br)ccn1,-4%,16µM*,1%,-21,i,15%,-8%[10.4 µM],9%,1%,0%,4%
O=c1[nH]/c(=C/c2ccc3c(c2)OCO3)c(=O)[nH]/c1=C/c1ccc2c(c1)OCO2,·,·,·,·,-2%,-14%,·,·,·,·,·
CSc1ccc(S(=O)(=O)Nc2ccc3c(c2)NC(=O)CC3)cc1,0%,4%,-25%,-11,-22%,-20%,·,·,·,·,·
CN(C)S(=O)(=O)c1ccc(NC(=S)NC(=O)c2cccs2)cc1,13%,18µM*,-1%,-4,i,2%,-9%[10.4 µM],-17%,7%,5%,11%
CN(CCOc1ccccc1)CC(=O)Nc1ccc(Cl)cc1[N+](=O)[O-],?,22µM*,1%,-8,i,-1%,?,3%,2%,-2%,13%
Cc1ccc(C(=O)Nc2nc(-c3ccccn3)cs2)o1,28%,13µM*,?,35,·,·,?,?,9%,-14%,-16%
COc1ccc(OC)c(C2CC(=O)N3CN(c4cccc(Cl)c4C)CSC3=C2C#N)c1 (centres undefined),-6%,1.4µM*,-6%,-11,51%,6%,?,-9%,-29%,?,?
COc1ccc(C2C(C#N)=C(N)N(c3cccnc3)C3=C2C(=O)CC(C)(C)C3)cc1OC (centres undefined),-11%,14µM*,0%,-15,-17%,-17%,25%,1%,-4%,-7%,8%
Cc1ccc(C2CC(=O)C(C=NCCN3CCN(C(=S)Nc4ccc(F)cc4)CC3)=C(O)C2)cc1 (centres undefined),?,0%,1%,7,-8%,-9%,·,·,·,·,·
COc1cc(CNc2ccc(N3CCCC3)cc2)cc(Cl)c1OC,-29%,1.8µM*,-18%,-13,-6%,-11%,-30%,-27%,18µM*,32µM*,?
Cn1c(=O)[nH]c(=O)c2c1nc(SCC(=O)O)n2Cc1ccccc1,-8%,14µM*,10%,24,·,·,-26%,7%,5%,8%,9%
O=C(Nc1nc(-c2ccccn2)cs1)c1ccccc1-n1cnnn1,-9%,7.9µM*,?,-92*,1.3µM*,-25%,20µM*,?,-4%,-16%,?
COc1cc(Cl)c(C)cc1NC(=S)NN,-13%,20µM*,?,-25,-3%,3%,?,1%,3%,3%,8%
Oc1ccc2c(c1)CCCC1(CCCO1)O2 (centres undefined),·,·,·,0,·,·,·,·,·,·,·
CCCCC/C=C\C/C=C\C/C=C\C/C=C\CCCC(=O)NCc1ccc(O)c(OC)c1,·,-18%,·,·,·,·,·,·,·,·,·
